From PubChem BioAssay AID651650 (Sanford-Burnham Center for Chemical Genomics, 2012) come the findings set out here.

Chain of Neuropilin-1 (Homo sapiens) (O14786 whole entry, looked up): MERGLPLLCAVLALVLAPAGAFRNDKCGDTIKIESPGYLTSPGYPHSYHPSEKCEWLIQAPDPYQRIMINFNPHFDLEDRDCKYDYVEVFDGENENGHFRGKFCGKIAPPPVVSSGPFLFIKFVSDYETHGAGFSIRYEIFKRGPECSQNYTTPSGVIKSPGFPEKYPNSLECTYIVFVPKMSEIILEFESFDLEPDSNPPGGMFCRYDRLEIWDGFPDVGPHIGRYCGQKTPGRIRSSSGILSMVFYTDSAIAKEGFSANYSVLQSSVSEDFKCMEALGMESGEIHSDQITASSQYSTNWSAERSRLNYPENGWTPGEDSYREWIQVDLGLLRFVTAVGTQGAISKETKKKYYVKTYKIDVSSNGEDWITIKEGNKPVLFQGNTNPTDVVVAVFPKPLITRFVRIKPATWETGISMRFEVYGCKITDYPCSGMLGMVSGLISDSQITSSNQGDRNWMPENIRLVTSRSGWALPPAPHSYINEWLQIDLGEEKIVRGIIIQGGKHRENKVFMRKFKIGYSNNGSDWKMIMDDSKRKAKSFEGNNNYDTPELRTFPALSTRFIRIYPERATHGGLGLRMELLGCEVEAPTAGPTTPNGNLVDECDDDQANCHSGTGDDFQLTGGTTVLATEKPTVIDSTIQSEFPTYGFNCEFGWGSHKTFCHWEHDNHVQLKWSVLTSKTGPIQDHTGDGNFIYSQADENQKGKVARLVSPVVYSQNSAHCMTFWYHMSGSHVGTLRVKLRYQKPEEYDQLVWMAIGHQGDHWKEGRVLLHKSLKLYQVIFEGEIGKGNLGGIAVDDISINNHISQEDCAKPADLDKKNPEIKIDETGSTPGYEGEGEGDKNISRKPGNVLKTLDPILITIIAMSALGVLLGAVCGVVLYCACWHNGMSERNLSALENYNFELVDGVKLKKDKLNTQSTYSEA

This experiment concerns the target Neuropilin-1 (Homo sapiens) (UniProt O14786). The experiment in a line: NRP-1 b1b2 CendR peptide binding inhibitors, dose response, biochemical, FP and AlphaScreen panel (AID 651650). The conditions noted are these: NRP-1 b1b2 / RPARPAR peptide binding, FP or AlphaScreen; run 1, at 100 µM (top of the series).
What is called inhibition is the relative decrease from the control value, in per cent. For the compound `O=C(NCCCN1CCCC(O)C1)c1cc(COc2ccc(F)cc2F)on1` (stereo not drawn), the inhibition stood at 50.2%.

As to `CCOC(=O)C1CCN(S(=O)(=O)c2ccc3c(c2)CCN3C(=O)C2CCC2)CC1`, the inhibition worked out at 6.43%.

On to `C=CCn1c(SCC(=O)Nc2ncc(Cc3ccc(Br)cc3)s2)nnc1-c1ccncc1`, for which the inhibition worked out at 42%.

Consider `c1ccc2c(CNc3ccc(CNc4ncn[nH]4)cc3)cccc2c1`, for which the inhibition is 25.6%.

Regarding `Cc1ccccc1Nc1nc(N)nc(COC(=O)CC2CC3CCC2C3)n1` (stereo not drawn), the inhibition amounted to 3.37%.

Consider `NS(=O)(=O)c1ccc(CNC(=S)NCc2ccc(F)cc2)cc1`, for which the inhibition was 42.3%.

Turning to `CSc1nc2ccccc2c(=O)n1C1CCOC(C)(C)C1` (stereo not drawn), the inhibition worked out at 19.3%.

Turning to `COc1ccccc1N1CCN(C2CCCN(C(=O)Cn3cccn3)C2)CC1` (stereo not drawn), the inhibition stood at 38.2%.

Consider `CC(C)(C)C(=O)c1cnc(Nc2ccccc2)s1`, for which the inhibition is -10.5%.

For the compound `COc1ccc(C(=O)N2CCC(C)(C(=O)NS(=O)(=O)C3CC3)C2)cc1F` (stereo not drawn), the inhibition was determined as 12.1%.

Regarding `C[C@@H](NC(=O)c1[nH]cnc1C(=O)Nc1cccc(Cl)c1)c1ccccc1`, the inhibition came to 54.3%.

Take `CCN(CC(=O)NCc1cccs1)S(=O)(=O)c1ccc(C(C)C)cc1`: the inhibition was 1.66%.

Consider `Cc1ccccc1S(=O)(=O)Nc1nc2ccccc2nc1NCCO`, for which the inhibition was 25.8%.

For the compound `Cc1cccc(NS(=O)(=O)c2cccs2)c1`, the inhibition was found to be 44.9%.

For `N/C(CSc1ccc(Cl)cc1)=N\S(=O)(=O)c1ccc(Cl)cc1`, the inhibition was determined as 37.6%.

With `CC(=O)NC(c1cccc(F)c1)c1nc(-c2cccc(C(F)(F)F)c2)cs1` (stereo not drawn), the inhibition was found to be 9.72%.

`Cc1ccc(C(=O)NCCCc2ccccc2)c(C)c1`: the inhibition turned out to be 37.1%.

As to `Cc1csc(NC(C)c2nc3cc(C(F)(F)F)ccc3n2CCCO)n1` (stereo not drawn), the inhibition was found to be 89.7%.

Turning to `CC(C)(C)n1cnc2cc(NC(=O)c3ccccc3)ccc21`, the inhibition came to 95.9%.

For the compound `COc1ccc(OCC(=O)O/N=C(\N)Cc2ccc(Cl)cc2Cl)cc1`, the inhibition was 61.1%.

Consider `C=C(C)COc1ccc(-c2[nH]ncc2-c2ccccc2)c(O)c1`, for which the inhibition amounted to 16.9%.

As to `O=C(CSc1nc2ccccc2c(=O)n1-c1ccc(F)cc1F)Nc1ccc2c(c1)CCC2`, the inhibition was determined as 21.2%.

Consider `OCC1OC(n2cnc3c(/C=C(\O)c4ccccc4)ncnc32)C(O)C1O` (stereo not drawn), for which the inhibition came out at 3.57%.

Regarding `O=C(NNC(=O)c1csc(N2CCOCC2)n1)c1ccc(=O)[nH]c1`, the inhibition was determined as 39.8%.

As to `Cc1ccc(NC(=O)c2ccc3c(c2)OCCO3)cc1S(=O)(=O)Nc1cccc(Cl)c1`, the inhibition worked out at 4.91%.

With `Cc1cc(N/C(=N/S(=O)(=O)c2cc(F)ccc2F)c2ccccc2)n(-c2ccccc2)n1`, the inhibition was -9.15%.

In the case of `COc1ccccc1N1CCN(C(=O)C2c3ccccc3Oc3ccccc32)CC1`, the inhibition is 38.7%.

Take `O=C(/C=C/c1ccccc1)c1ccccn1`: the inhibition is -2%.

In the case of `Cc1nnc(SC(C)C(=O)Nc2ccc(S(=O)(=O)NC3CCCCC3)cc2)s1` (stereo not drawn), the inhibition turned out to be 21.8%.

Regarding `CCN(CCCNC(=O)CNC(=O)c1nn(-c2ccc(OC)cc2OC)c(=O)c2ccccc12)c1cccc(C)c1`, the inhibition is 24.3%.

As to `COc1ccc(S(=O)(=O)N2CCCCC2)cc1NC(=O)c1c(F)cccc1Cl`, the inhibition was found to be 37.3%.

For the compound `C[C@@H](NC(=O)c1nc[nH]c1C(=O)NCc1ccccc1)c1ccccc1`, the inhibition stood at 23.1%.

On to `COC(=O)n1c(=O)oc2ccccc21`, for which the inhibition came to 50%.

Regarding `O=C(O/N=C1/CCSc2ccccc21)c1ccccc1`, the inhibition worked out at 17.1%.

Take `CCc1onc(C)c1C(=O)Nc1cc(C)ccc1OC`: the inhibition came out at 95.6%.

As to `O=[N+]([O-])c1cc(-c2csc(NCCc3nc4cc(C(F)(F)F)ccc4n3CCCO)n2)ccc1Cl`, the inhibition was 33.1%.

Regarding `O=C(NNC(=O)c1ccccc1Cl)c1cccnc1`, the inhibition stood at 94%.

`O=C(Nc1ccc(N2CCOCC2)cc1)c1cc(-n2cnnc2)ccc1Cl`: the inhibition turned out to be 55%.
